In the library only some 0.46% were active in any assay of this set; here they are far more common.
ERp5 block – inhibitors of human ERp5 | Q15084 | ERp5 insulin aggregation, absorbance 650 nm, 90 min | inhibition, % at 9.99 µM | actives 0.05% (n = 350,000) | AID 651711;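 active means mean replicate inhibition above about 25%, with every replicate also reaching it, limit read from the data, passing the limit was not always enough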
PDI inh – blocks human protein disulfide isomerase activity; P07237; PDI insulin aggregation turbidity, A650, 90 min; inhibition, % at 10 µM; actives 0.052% (n = 350,000); AID 588391;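 active means mean inhibition across replicates of 30% or more, whatever share of single replicates reach that level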
PglD inh – blocks C. jejuni PglD acetyltransferase activity; purified PglD enzyme, DTNB colorimetric CoA detection; inhibition, % at 12.5 µM; actives 0.098% (n = 360,000); in the data active means inhibition above about 16%, passing the limit was not always enough
CaV13 FRET inh – Disruptors of the CACNA1D IQ motif to Ca2+-dependent inactivation inhibitor domain association, primary screening, Förster resonance energy transfer in intact living …; AID 743397; inhibition, % at 12.3 µM; HEK cells, CFP/YFP FRET ICDI-IQ, plate reader, 10 min; percent FRET-ratio fall versus neutral wells; actives 0.098% (n = 340,000);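 active means mean replicate inhibition of at least 30% and at least 1% of replicates passing that level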;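 further: 0% = median of the neutral control wells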
ERAP1 HTS inh – blocks human ERAP1 aminopeptidase activity. actives 0.15% (n = 340,000). Q9NZ08. inhibition, % at 10.7 µM. recombinant ERAP1, Leu-AMC fluorescence, 60 min;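 active means mean replicate inhibition of at least 30%, or all replicates individually reaching that 30% level; inactive means mean below 30% and not every replicate reaching it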;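 further: 0% = neutral control wells and 100% = L-leucinethiol positive control wells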
PGC1a acetyl inh – modulators of PGC1a acetylation. actives 0.17% (n = 350,000). inhibition, % at 15.6 µM. U2OS PGC1a acetylation, AlphaScreen anti-acetyl-lysine; with virally co-expressed GCN5 acetyltransferase;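 active means every replicate shows inhibition of at least 40%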;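 further: 0% = neutral control wells and 100% = positive control wells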
Numbers without * were called inactive; . = no result given; + = active, no number; ! = not active in a repeat.

SMILES | ERp5 block | PDI inh | PglD inh | CaV13 FRET inh | ERAP1 HTS inh | PGC1a acetyl inh
COCC(=O)N1CC2(C1)CN(Cc1ccccn1)[C@@H](CO)c1[nH]c3cc(OC)ccc3c12 | 2.9 | . | . | . | 4.1 | 6.1
C[C@H](O)C#Cc1cnc2c(c1)C(=O)N([C@H](C)CO)C[C@@H](C)[C@H](CN(C)C(=O)CN1CCOCC1)O2 | 8.4 | . | -1.8 | . | 6.0 | 6.6
CCOC(=O)CN1NC2(CCCCCC2)NC1=S | 5.3 | 8.0 | 8.5 | -4.3 | 35.4* | -9.4
CCS(=O)(=O)c1ccc(O)c(NC(=O)COc2ccc(Br)cc2)c1 | 2.5 | -3.6 | . | -4.9 | 7.7 | 96.8*
O=[N+]([O-])c1ccc(O)c(C=Nc2cccc3ccccc23)c1 | -1.3 | -4.7 | 0.0 | -0.2 | 7.5 | .
N#Cc1cc(Cl)c(NCC2CCCO2)cc1C#N (stereo not given) | -2.3 | 8.8 | -1.0 | -3.0 | -0.8 | .
O=C1NC(=O)/C(=C/c2cccc3ccccc23)S1 | 2.6 | -4.4 | -3.7 | -19.1 | -1.5 | -6.5
OC[C@@H]1[C@H](c2ccccc2)C2(CN(Cc3nccs3)C2)N1CCC(F)(F)F | 20.2 | . | . | . | 4.5 | -12.7
COc1cccc(S(=O)(=O)N[C@@H]2CC[C@@H](CC(=O)NCc3ccc(F)cc3)O[C@@H]2CO)c1 | -1.4 | . | -0.9 | . | -1.0 | -23.3
O=[N+]([O-])c1ccc(Oc2cccc(F)c2)c2ccncc12 | . | -2.2 | . | . | . | 70.6*
Cc1cc2c(OCC(O)CNC(C)(C)C)cccc2[nH]1 (stereo not given) | . | 4.3 | -1.7 | . | . | 5.6
C[N+]1(CC(=O)OCCCc2ccccc2)CCCCC1 | -0.5 | 1.3 | -1.8 | -19.5 | 25.5 | 13.7
CCC1NC(=S)N(C2CCCCC2)C1=O (stereo not given) | . | -5.0 | 0.3 | -8.4 | . | 55.4*
CCCNC(=O)N[C@H]1C=C[C@@H](CC(=O)NCCc2ccccc2)O[C@H]1CO | . | . | . | . | . | -5.7
CCCCCCCCn1ccc(=N)cc1 | 4.2 | 4.7 | -4.1 | -0.8 | -1.1 | 3.6
C=CC[N+](C)(C)CCCNC(=O)/C=N/O | -7.5 | -13.8 | . | -2.8 | 69.2* | .
CSc1ccccc1C(=O)NCCCn1ccnc1 | 1.6 | 5.0 | -4.1 | -3.5 | 0.7 | 16.4
C[C@@H]1CN([C@@H](C)CO)C(=O)c2ccccc2-c2ccccc2CO[C@@H]1CN(C)C(=O)Nc1ccc2c(c1)OCO2 | -4.6 | . | -2.7 | . | 1.1 | -8.2
CCOc1ccc(OCc2ccc(C(=O)NN=Cc3ccc[nH]3)cc2)cc1 | -3.0 | -6.6 | -1.3 | -5.5 | 0.3 | 46.5*
COc1ccc2c3c(n(C)c2c1)[C@H](CO)N(S(=O)(=O)c1ccc(C)cc1)CC31CN(S(=O)(=O)c2ccc(C)cc2)C1 | . | . | . | . | . | -0.7
COc1ccc2c3c([nH]c2c1)[C@@H](CO)N(Cc1ccccc1OC)CC31CN(C)C1 | -6.4 | . | . | . | 51.1* | -1.7
Cc1nc2ccc(S(=O)(=O)Nc3cccc(-c4nc5cccnc5s4)c3)cc2s1 | 5.0 | . | -0.1 | -5.1 | -1.8 | 9.4
C[C@@H]1CN([C@H](C)CO)C(=O)c2cc(-c3ccccc3)cnc2O[C@H]1CN(C)C | -1.3 | . | 2.4 | . | 0.2 | 3.8
CCOC(=O)C1(Cc2cccc(Cl)c2)CCCN(C(=O)c2cccnc2)C1 (stereo not given) | -2.6 | -9.9 | . | -5.3 | -0.9 | 96.7*
COCCCNCC(O)COc1cccc2[nH]c(C)cc12 (stereo not given) | -2.7 | -7.8 | . | -6.5 | 32.2* | -3.9
O=C(CSc1n[nH]c(-c2cccs2)n1)NC1CCS(=O)(=O)C1 (stereo not given) | 1.2 | 3.4 | 0.2 | . | 34.7* | .
C[C@@H]1CN([C@@H](C)CO)C(=O)c2cc(NC(=O)Nc3ccc(F)cc3)ccc2O[C@@H]1CN(C)CC1CCCCC1 | -2.6 | . | 17.1* | . | -1.9 | .
COc1ccc(C(=O)Oc2ccc[nH]c2=O)cc1 | 1.6 | -1.6 | . | -20.1 | -0.3 | .
O=C(CC1CC1)N[C@H]1CC[C@H](CCNS(=O)(=O)c2ccc(Cl)cc2)O[C@H]1CO | 0.3 | . | -0.6 | . | -2.0 | 53.2*

Source: PubChem BioAssay
